Source: PubChem BioAssay AID720568 (Broad Institute, 2013)
Potency and affinity values are given separately. Active and inactive are the calls of the source. A call without a number means that no potency is given here. How the calls were made is not given here.

Assay: toxicity toward HepG2 hepatoma cells – cell-based, dry powder samples, cytotoxicity control, dose response (AID 720568)

SMILES | outcome
c1ccc(CSc2nnc(-c3ccccc3)o2)cc1 | inactive
COc1ccc(CSc2nnc(-c3ccccc3)o2)cc1 | inactive
